Reference: PubChem BioAssay AID1240 (Sanford-Burnham Center for Chemical Genomics, 2008)
Hit rate of the full screen: of about 50,000 compounds, about 800 (1.6%) showed an effect of 50% or more. This excerpt belongs to a sample that is enriched for strong results.

molecular target: Bcl-2-like protein 10 (Homo sapiens) (UniProt Q9HD36); assay: TR3 peptide-Bcl-B binding displacers, biochemical primary FP assay, phenotype converters (AID 1240); settings: GST-Bcl-B / FITC-TR3 peptide fluorescence polarization; stronger effect = higher value; compound at 3.75 mg/L;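 further: 0% = Bcl-B with tracer peptide and DMSO and 100% = tracer peptide lacking Bcl-B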
Sequence (Q9HD36 whole entry, looked up): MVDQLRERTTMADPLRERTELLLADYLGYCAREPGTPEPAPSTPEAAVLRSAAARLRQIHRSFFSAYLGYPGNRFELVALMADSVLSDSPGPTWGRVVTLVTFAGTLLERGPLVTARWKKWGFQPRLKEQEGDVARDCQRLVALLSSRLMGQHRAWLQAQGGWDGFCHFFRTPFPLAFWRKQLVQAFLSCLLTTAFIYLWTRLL

Structure (SMILES)	displacement
Cc1cccc(C(=O)Nc2ccc3oc(-c4ccc(N(C)C)cc4)nc3c2)c1	35.7%
CN1CCN(C(=O)c2cnn3c(C(F)(F)F)cc(-c4ccco4)nc23)CC1	6.4%
Cc1ccc(/C=C/C(=O)c2c3c(c(C)[nH]c2=O)CCCC3)cc1	49.3%
COc1ccc(CNC(=O)Cc2ccc(Br)cc2)cc1	0%
COc1cc2ccccc2cc1C(=O)Nc1cccc(-c2nc3cc(C)cc(C)c3o2)c1C	26.5%
COC(=O)c1ccc(C(=O)OC)c(NC(=O)/C=C/c2ccco2)c1	63.5%
Cc1ccc(S(=O)(=O)Oc2ccc(/C=C3\SC(=S)NC3=O)cc2)cc1	-32.2%
CN(C)c1ccc(/C=N/NC(=O)Cn2c3ccccc3c(=O)c3ccccc32)cc1[N+](=O)[O-]	2.3%
Cc1ccc([N+](=O)[O-])cc1-c1ccc(/C=C2/C(=O)NC(=O)N(C)C2=O)o1	-8%
CCOc1cc(C=C2C(=O)NC(=O)NC2=O)ccc1OCc1ccccc1	33.7%
O=C1/C(=C\c2ccc(-c3ccc([N+](=O)[O-])cc3Br)o2)Sc2ccccc21	-17.8%
C=CCN1C(=O)/C(=C\c2ccc(-c3ccc([N+](=O)[O-])cc3Cl)o2)C(=O)NC1=S	21%
CC(C)c1nnc(NC(=O)Nc2ccc(Cl)cc2)s1	2.3%
O=C(O)c1ccc(-c2ccc(/C=C3/SC(=O)N(c4ccccc4)C3=O)o2)cc1	27.7%
CN(C)CCCNC(=O)/C=C/c1ccc(C(C)(C)C)cc1	6.4%
O=c1oc(/C=C\c2ccccc2)nc2ccc(Br)cc12	10.7%
COc1cc(/C=C2/SC(=S)N(CC(=O)O)C2=O)ccc1OCc1ccccc1	1.7%
O=c1c2c3c(sc2[nH]c(=S)n1-c1ccccc1)-c1ccccc1CC3	102%
O=C1NC(=O)N(c2ccccc2)C(=O)/C1=C\c1ccc(-c2cccc([N+](=O)[O-])c2)o1	39.3%
O=C1CS/C(=N/N=C/c2ccc3c(c2)OCO3)N1	-8.7%
CC(=O)Nc1ccc(NC2=C(Cl)C(=O)c3ccccc3C2=O)cc1	7.1%
O=C1CCCc2oc3ccc(NS(=O)(=O)c4ccccc4)cc3c21	2.5%
COc1ccc(CC(=O)Nc2ccc(Cl)c(C(F)(F)F)c2)cc1OC	6.1%
Cc1ccc(Nc2ccc([N+](=O)[O-])ccc2=O)cc1	136%
Cc1c(-c2nc(-c3ccncc3)no2)cccc1[N+](=O)[O-]	0.7%
COc1ccc(/C=C(\C#N)c2nc(-c3ccc(C)cc3)cs2)cc1	4.5%

Structure (SMILES)	displacement
COc1ccc(NC(=O)c2cc(-c3ccc(OC)cc3OC)nc3ccccc23)c(OC)c1	-0.8%
COc1cc(C(=S)N2CCOCC2)cc(OC)c1OC(=O)c1cccc([N+](=O)[O-])c1	70.4%
COc1ccc(/C=C2\SC(N3CCCCCC3)=NC2=O)cc1OC	-1.9%
Nn1c(Nc2ccccc2)nc2ccccc2c1=O	-15.5%
Cc1ccc(/C=N/NS(=O)(=O)c2ccc(C)cc2)cc1	8%
Cc1cccc(OCC(=O)Nc2ccccc2Cl)c1C	-1.5%
CN1CCN(CCOCCOc2ccccc2)CC1	-7.9%
COc1cc(C=Nc2c(C)n(C)n(-c3ccccc3)c2=O)c([N+](=O)[O-])cc1OC	130%
COC(=O)c1c(N)sc(C)c1-c1ccc(C)cc1C	-10.6%
CSc1nnc2c(n1)OC(c1ccc(OCc3ccccc3)cc1)Nc1ccccc1-2 (stereo unspecified)	7.4%
CC(C)OC(=O)c1ccc(NC(=O)c2cccc(Br)c2)cc1	69.2%
Clc1ccc(-c2noc(-c3ccc(Cl)cc3Cl)n2)cc1	4.3%
O=C(CCCN1C(=O)/C(=C\c2ccc(F)cc2)SC1=S)Nc1cc([N+](=O)[O-])ccc1O	114%
O=C(O)CN(c1ccccc1)S(=O)(=O)c1ccccc1[N+](=O)[O-]	4.7%
CCOc1ccc(-c2csc(/C(C#N)=C/c3ccco3)n2)cc1	-6%
O=C1/C(=C/c2ccc(Br)o2)SC(=S)N1c1cccc(C(F)(F)F)c1	21.6%
O=Cc1cccc(OCc2ccccc2F)c1	-0.4%
Cc1cc(N2C(=O)NC(=O)/C(=C\c3cn(C)c4ccccc34)C2=O)ccc1Br	126%
Cn1c(/C=C/c2ccc([N+](=O)[O-])cc2)nc2ccccc2c1=O	2.9%
O=C(NC(=S)Nc1ccc2oc3ccccc3c2c1)c1ccccc1	91.8%
O=C(O)c1cccc2c1NC(c1ccccc1Br)C1CC=CC21 (stereo unspecified)	132%
CCOC(=O)C1=C(O)/C(=C\c2ccc([N+](=O)[O-])cc2)N=C1C	1.5%
Cc1csc(-c2cc3ccc(O)c(CN4CC5(C)CC4CC(C)(C)C5)c3oc2=O)n1 (stereo unspecified)	138%
O=c1sc2ccccc2c(N2CCN(c3ccccc3)CC2)c1[N+](=O)[O-]	-11.1%
CC1S/C(=N/N=C/c2ccccc2Cl)NC1=O (stereo unspecified)	1.2%
O=C1Nc2ccc(Br)c3cccc1c23	15.9%

Structure (SMILES)	displacement
COc1ccc(N2C(=O)NC(=O)/C(=C/c3cccc(O)c3)C2=O)cc1	-6.3%
CCOC(=O)C1=C(C)N=c2s/c(=C\c3ccc4c(c3)OCO4)c(=O)n2C1c1ccc2c(c1)OCO2 (stereo unspecified)	3.5%
CCOc1ccccc1NC(=S)NCc1ccccc1	3.9%
CCOc1ccc(NC2=C(Cl)C(=O)N(c3ccc(Br)cc3)C2=O)cc1	-4.8%
O=C1NC(=O)N(c2ccc(Br)cc2)C(=O)/C1=C/c1ccco1	30.1%
COc1cc(/C=C2\SC(=S)N(CC(C)C)C2=O)ccc1O	91.5%
CCOc1cccc(N2C(=O)NC(=O)/C(=C\c3ccc(Sc4ccccc4)o3)C2=O)c1	4%
COC(=O)C1=C(C(=O)OC)SC(=C2C(=S)C(C)(C)N(C(=O)c3cccc(C)c3)c3cc(OC)ccc32)S1	-7.2%
CCOc1ccc(N2C(=O)S/C(=C\c3ccco3)C2=O)cc1	92.2%
Nc1c(C(=O)c2ccc(Br)cc2)sc2nc(C(F)(F)F)c(C(=O)c3cccs3)cc12	51.1%
O=C(CSc1nc2sc3c(c2c(=O)[nH]1)CCCC3)NCc1ccco1	59.8%
O/N=C\c1ccc(-c2ccc(Cl)c(Cl)c2)o1	-7.3%
COc1cccc(/C=C2/SC(=S)N(CCC(=O)Nc3c(C)n(C)n(-c4ccccc4)c3=O)C2=O)c1	7.7%
Cc1ccc(-n2nc3cc(C)c(NC(=O)c4cccc(Cl)c4)cc3n2)cc1	-4.2%
CC1(C)Oc2ccc3ccc(=O)oc3c2/C(=C/N2CCOCC2)C1=O	-5.9%
CCOc1ccccc1NC(=O)C1CN(S(=O)(=O)c2ccccc2)CCN1S(=O)(=O)c1ccccc1 (stereo unspecified)	11.2%
O=C(Nc1nccs1)c1ccc2c(c1)OCO2	32.1%
CCN(CC)CCCCOc1ccc(Cl)c(C)c1	-10.7%
COc1ccc2noc3c2c1C(=O)c1ccccc1-3	127%
CCn1nnnc1-c1ccc(OC)c(S(=O)(=O)Nc2ccc(F)cc2)c1	6.1%
NC1=NC(=O)/C(=C/c2ccc(-c3ccc([N+](=O)[O-])cc3Br)o2)S1	-5.3%
COC(=O)c1cccc(N2C(=O)C=CC2=O)c1	1%
Cc1ccc(-c2nc(-c3cc4cc([N+](=O)[O-])c(O)cc4oc3=O)cs2)cc1	-4.8%
O=C(c1ccccc1)N1CCCC2CCCCC21 (stereo unspecified)	1.6%
O=C(NCc1ccccn1)C(=O)N/N=C/c1ccccc1C(F)(F)F	-19.3%
COC(=O)c1cccc(-n2c(C)cc(/C=C3\SC(NC(C)=O)=NC3=O)c2C)c1	1.1%

Structure (SMILES)	displacement
CCCCN1C(=O)/C(=C/C=C/c2ccccc2)SC1=S	-0.6%
COc1ccc(NC(=O)CCCOc2ccccc2)c(OC)c1	-3.2%
COc1ccc(OCC(O)CN(C)S(=O)(=O)O)cc1 (stereo unspecified)	-6.7%
O=C(NCCC(c1ccccc1)c1ccccc1)C(F)(F)F	-1.5%
CNc1cc([N+](=O)[O-])ccc1N/C=C\C(=O)c1ccc2c(c1)OCO2	97.2%
C/C(=N\NC(=O)c1cc2ccccc2cc1O)c1ccco1	10%
CC(=O)CCc1oc2ccc(Br)cc2c1-c1ccc(C)o1	-10.4%
COc1ccc(C(=O)Nc2ccc(S(=O)(=O)NC(C)=O)cc2)cc1	13.1%
Cc1ccc(NC(=O)/C=C/c2ccccc2)cc1	-3.5%
COc1ccc(C2C(C(=O)OC(C)C)=C(C)N=c3s/c(=C/c4c[nH]c5ccccc45)c(=O)n32)cc1 (stereo unspecified)	99.1%
COc1cc(C(=O)Nc2ccc(Br)cn2)cc(OC)c1OC	-1.3%
O=C(Nc1ccccc1C(=O)NCCCn1ccnc1)c1ccccc1	83.5%
O=C1NN(c2ccccc2)C(=O)/C1=C/c1ccc(-c2ccc(F)cc2)o1	8.1%
O=[N+]([O-])c1ccc(-c2ccc(/C=N/n3cnnc3)o2)cc1	139%
CCOc1ccccc1/C=N/Nc1nnc(-c2ccccc2)c(=O)[nH]1	-10.7%
N#C/C(=C\c1cn(CC(=O)Nc2ccccc2)c2ccccc12)C(=O)Nc1ccc(F)cc1	-30.3%
CCOc1cc(/C=C2\SC(=S)N(CCS(=O)(=O)O)C2=O)ccc1O	-60.3%
COc1cccc(C(=O)Nc2ccc(-c3nc4ccccc4o3)c(O)c2)c1	-23.2%
C=CCN1C(=O)/C(=C\c2ccc(-c3cccc(Cl)c3)o2)SC1=S	1.4%
Cc1cccc(-c2nc3ccccc3[nH]2)c1	10.9%
CC(=O)Nc1ccc(S(=O)(=O)Nc2ccccc2Br)cc1	-2.9%
O=C(Nc1ccccc1I)C1CC(=O)N(c2ccc(Br)cc2)C1 (stereo unspecified)	-26%
Cc1cccc(NC(=O)C2C(C(=O)O)C3C=CC2C32CC2)c1 (stereo unspecified)	-1.1%
